The text below walks through data of PubChem BioAssay (NCATS).

Results filed as inconclusive are left out. Unmarked numbers belong to inactive results. Calls of active or inactive are those of the source. Calls follow the shape of the dose curve; as a rule, active = well fitted cell-killing curve with a large enough effect; inconclusive = small, poorly fitted or top-dose-only effect, or effect the other way; inactive = no such curve, though single readings can be large or run the other way.
Potency is read from the fitted curve at half-maximal effect.

The assay is described as follows: qHTS of pediatric cancer cell lines to identify multiple opportunities for drug repurposing: Confirmatory screen for Saos-2 cells (AID 1347127). Also: nearly all actives have a fitted effect of over 60% in size. The conditions noted are these: Saos-2 osteosarcoma cell viability; series mostly up to 45.9 µM; activity change, negative = cytotoxic: at the top concentration. An excerpt: Drug repurposing or repositioning has been offered as a strategy for drug development in oncology programs. This approach has special potential for childhood cancers and other rare or orphan diseases, where the expected return on new drug development has been a disincentive to pharmaceuticals.
In this project we exploit the poly-pharmacology of drugs to discover new indications via phenotypic screening of a panel of 19 well-characterized cell lines derived from solid tumors seen in children and adolescents. The goal is to identify approved drugs with previously unrecognized anticancer properties that has the potential to reveal new mechanisms and biological processes involved in carcinogenesis or drug resistance. We employed a titration-based paradigm (quantitative high-throughput screening or qHTS), where all compounds were tested at multiple concentrations for their effect on cell viability. Concentration-response curves (CRCs) were derived directly from the primary screen, and both potency and efficacy values were used to identify compounds with robust bioactivity profiles. We screened the NIH Chemical Genomics Center (NCGC) Pharmaceutical Collection (NPC) and Mechanism Interrogation Plate (MIPE) small molecule collections of approved and investigational compounds against these cell lines; and measured metabolically active cells after 48 hours of compound treatment as a proxy for cell viability.
Assay Submitter: Nathalia J. Martinez, National Center for Advancing Translational Sciences, National Institutes of Health, Rockville, MD, USA; email: natalia.martinez@nih.gov
[1] Shen, M et al. Quantitative high-throughput phenotypic screening of pediatric cancer cell lines identifies multiple opportunities for drug repurposing. Oncotarget 2017 Dec 19;9(4):4758-4772. PMID 29435139.
The cells were obtained from University of North Carolina (UNC), Pediatric Preclinical Testing Program (PPT), and Coriell Institute (CI).
qHTS cell viability assay:
Cells were assayed in growth media at a density of 500-1,000 cells/well. Five microliters of cells were dispensed into 1,536-well, white, solid-bottom, TC-treated plates (Greiner Bio One) using a multidrop dispenser and incubated at 37 degrees C, 5% CO2, under a humidified atmosphere for 5 hours. Twenty-three nanoliters of compounds and controls (neutral control DMSO or positive control bortezomib at final concentration of 2.3 µM) were subsequently transferred by Kalypsys pintool. For primary screens, the MIPE collection was tested at 11-point dilutions (final concentrations range from 0.78 nM to 46 µM) and the NPC collection at 8-point dilutions (final concentrations range from 0.59 nM to 46 µM). Compounds tested in follow-up screens were assayed at 11-point dilutions. Cells were incubated for 48 hours, followed by addition of 3 µL of CellTiter-Glo (Promega). After a 15 min incubation at room temperature, samples were analyzed for luminescence intensity using a ViewLux High-throughput CCD imager equipped with clear filters.
In general terms: qHTS replaces the single test concentration by a dilution series.
For `C[C@H]1C[C@H]2[C@@H]3CCC4=CC(=O)C=C[C@]4(C)[C@@]3(Cl)[C@@H](O)C[C@]2(C)[C@@]1(O)C(=O)CO`, the call was inactive.
In the case of `CC1(C)O[C@@H]2C[C@H]3[C@@H]4C[C@H](F)C5=CC(=O)CC[C@]5(C)[C@H]4[C@@H](O)C[C@]3(C)[C@]2(C(=O)CO)O1`, the “activity change, negative = cytotoxic” value is 8.9%.
For the compound `CC(=O)OCC(=O)[C@@]12N=C(C)O[C@@H]1C[C@H]1[C@@H]3CCC4=CC(=O)C=C[C@]4(C)[C@H]3[C@@H](O)C[C@@]12C`, the Potency is 0.737 µM (active).
For `CC(=O)O[C@]1(C(C)=O)CC[C@H]2[C@@H]3C[C@H](C)C4=CC(=O)CC[C@]4(C)[C@H]3CC[C@@]21C`, the “activity change, negative = cytotoxic” value was -7.27%.
Same read-out and setting: for `C[C@]12C=CC(=O)C=C1CC[C@@H]1[C@@H]2[C@@H](O)C[C@@]2(C)[C@H]1CC[C@]2(O)C(=O)CO` the value was -9.63%.
On the same count and under the same terms, for `NC(CO)(CO)CO` the value was 24.5%.
The same measure, in the same setting: for `CC1(C)O[C@@H]2C[C@H]3[C@@H]4CCC5=CC(=O)CC[C@]5(C)[C@@]4(F)[C@@H](O)C[C@]3(C)[C@]2(C(=O)CCl)O1` the value was -1.73%; for `C=C1C[C@H]2[C@@H]3C=C(C)C4=CC(=O)CC[C@]4(C)[C@H]3CC[C@]2(C)[C@@]1(OC(C)=O)C(C)=O`, -0.346%.
Consider `COCc1c(C(C)C)nc(C(C)C)c(/C=C/[C@@H](O)C[C@@H](O)CC(=O)O)c1-c1ccc(F)cc1`, for which the Potency was 0.0657 µM (active).
For `OC[C@H]1O[C@@H](n2cnc3c(=S)nc[nH]c32)[C@H](O)[C@@H]1O`, the Potency is 4.65 µM (active).
On to `CC(=O)OCC(=O)[C@@]1(OC(C)=O)[C@@H](C)C[C@H]2[C@@H]3C[C@H](F)C4=CC(=O)C=C[C@]4(C)[C@@]3(F)[C@@H](O)C[C@@]21C`, for which the “activity change, negative = cytotoxic” value was 4.46%.
In the case of `CCCCC(CC)CN=C(N)NC(N)=NCCCCCCN=C(N)NC(N)=NCC(CC)CCCC` (configuration not stated), the Potency was 16.5 µM (active).
As to `C[C@@H]1C[C@H]2[C@@H]3CCC4=CC(=O)C=C[C@]4(C)[C@@]3(F)[C@@H](O)C[C@]2(C)[C@H]1C(=O)CO`, the “activity change, negative = cytotoxic” value was 26%.
On the same count and under the same terms, under `Oc1ccc(O)cc1` stands 14.8%; under `CCC(C(=O)OCCN(CC)CC)c1ccccc1` (configuration not stated), 1.7%.
As to `CN(C)/N=N/c1nc[nH]c1C(N)=O`, the “activity change, negative = cytotoxic” value is 9.33%.
Still for that read-out and setting: for `NC(=O)CC[C@@H]1NC(=O)[C@H](Cc2ccccc2)NC(=O)[C@H](Cc2ccc(O)cc2)NC(=O)CCSSC[C@@H](C(=O)N2CCC[C@H]2C(=O)N[C@@H](CCCN=C(N)N)C(=O)NCC(N)=O)NC(=O)[C@H](CC(N)=O)NC1=O` the value was 0.366%.
Same read-out and setting: under `CC(=O)Oc1ccc(C(c2ccc(OC(C)=O)cc2)c2ccccn2)cc1` stands 2.4%.
`CCCCCCC[N+](CC)(CC)CCCCc1ccc(Cl)cc1`: the Potency is 11.7 µM (active).
The same measure, in the same setting: under `COc1cc(C=C2CCC/C(=C\c3ccc(O)c(OC)c3)C2=O)ccc1O` stands 11.7 µM (active).
For the compound `C[C@]12CCC(=O)C=C1CC[C@H]1[C@@H]3CC[C@](O)(C(=O)CO)[C@@]3(C)C[C@H](O)[C@@]12F`, the “activity change, negative = cytotoxic” value is -2.17%.
The same measure, in the same setting: for `O=C(CCCN1CCC(O)(c2ccc(Br)cc2)CC1)c1ccc(F)cc1` the value was -11.4%.
